# Test results: PubChem BioAssay AID1347431 (National Center for Advancing Translational Sciences (NCATS), 2020)
# In all, about 1,200 compounds went through this assay and fewer than 10 were called active. The call rests on the fitted dose curve; in most records, active means well fitted curve in the direction sought with a large enough effect; inconclusive means small, poorly fitted or top-dose-only effect, or another doubt; inactive means no such curve, though single readings can be large or run the other way. Not all results are given here.
# Experiment: Confirmatory qHTS assay for inhibitors of Activation Induced Cytidine Deaminase (AID): UDG signals
# Conditions: UDG coupled enzyme activity counter-screen; series mostly up to 115 µM
# Text: Assay Provider (PI) Patricia Gearhart Ph.D.
# National Institute on Aging
# National Institute of Health (NIH), Bethesda, MD
# Assay Provider (PI) Rahul Kohli Ph.D.
# Perelman School of Medicine
# University of Pennsylvania, Philadelphia, PA
# Activation-Induced Deaminase (AID) is a cytosine deaminase which converts cytosine into uracil within stretches of ssDNA. The presence of uracil in DNA initiates a cascade of mutagenic DNA repair to introduce point mutations and DNA double strand breaks. Specific targeting of AID to the immunoglobulin heavy chain loci (Igh) promotes mutagenesis in the antibody variable region for somatic hypermutation (SHM) or switch regions leading to class switch recombination (CSR). However, AID also plays a role in accumulating unnecessary mutations across the genome. Mis-targeting of AID results in the initiation of tumor development and leads to greater drug resistance among cancer cells when continually expressed. To identify an AID inhibitor, a small molecule library will be screened in collaboration with NCATS core facility at NIH. To confirm biological function, inhibitors will be examined in an in vitro murine B-cell activation assay and subsequent secondary validation screens. Top molecules will be further screened to identify inhibitory efficacy against a wild type primary splenocytes assay. Using these approaches, we hope to identify a small molecule with great efficacy and low toxicity for use as a molecular probe to further characterize AID's intricacies, or even as a therapeutic.
# A FRET based analysis of cytosine deamination, was developed to identify potential inhibitors of AID catalytic activity. This screen has two signal output, Read 1 evaluates the AID inhibition response. The second readout (Read 2) evaluates UDG response and is uses as a counterscreen to exclude false positive inhibitors. Inhibition in AID and inactivity in the UDG signal is the desired outcome for this assay.
# SEQUENCE No. (e.g., 1, 2, 3, etc.); […] (e.g., Cells, Incubation, Reagent, etc.); VALUE; DESCRIPTION
# 1a; Reagent; 3 uL; [4/3x] 1 uM AID/2.67 U/mL UDG
# 1b; Reagent; 3 uL; 2 U/mL UDG
# 1c; Reagent; 3 uL; 1 uM AID
# 2a; Compound; 46 nL; Follow-up plates (0.64 uM - 10 mM)
# 2b; Control; 46 nL; ATA ([…] - 10 mM)
# 3; Time; 10 min; incubation at room temperature
# 5; Time; 4 hr; incubation at room temperature
# 6; Reagent; 4 uL; [2x] 250 mM NaOH
# 7; Time; 15 sec; centrifuge at 1000 rpm
# 8; Time; 30 min; incubation at room temperature
# 9a; Detection; fluorescence (Read 1: AID); EnVision (PerkinElmer) plate reader, 540 excitation and 590 emission filters
# 9b; Detection; fluorescence (Read 2: UDG); EnVision (PerkinElmer) plate reader, 560 excitation and 665 emission filters
# NOTES (numbers refer to sequence above)
# 1a; Reagents were dispensed in a medium-binding black solid-bottom Greiner plates (789176F) using a BioRptr liquid dispenser. Dispense 3 uL of [4/3x] 1 uM AID (provided by Kohli lab) and [4/3x] 2 U/mL UDG (NEB M0280L) into columns 1, 2, 5 to 48.
# 1b; Dispense 3 uL of [4/3x] 2 U/mL UDG into column 3.
# 1c; Dispense 3 uL of [4/3x] 1 uM AID into column 4.
# 2a; Compound (7-points [uM]: 0.64; 3.2; 16; 80; 400; 2,000; 10,000; […]) double pin-transferred (Dip Factor = 2) using the Kalypsys (Wako USA) pintool equipped with a 1536 pinhead for a final concentration range of 7.32 nM - 114 uM.
# 2b; 10 mM Aurintricarboxylic Acid (Sigma A1895) (ATA, 8-point, n = 2, 1:2.5 dilution in column 2) double pin-transferred (Dip Factor = 2) using the Kalypsys (Wako USA) pintool equipped with a 1536 pinhead for a [final] range of 186 nM - 114 uM.
# 3; Room temperature incubation.
# 4; Dispense 1 uL of substrate mixture from the Kohli lab [4x] […] DJC20 and [4x] 250 nM DJC23 into columns 1 to 48 .
# 5; Room temperature incubation.
# 6; Dispense 4 uL of substrate mixture [2x] 250 mM NaOH into columns 1 to 48.
# 7; Centrifugation step to remove bubbles.
# 8; Room temperature incubation
# 9a; Fluorescence signal (column label AID) was read using the EnVision plate reader. […]
row,SMILES,outcome
1,CCN1CCN(c2cc(C)c3cc(NC(=O)/C=C/c4cccc(Cl)c4)ccc3n2)CC1,inactive
2,CCOc1ccc(Nc2sc(C(=O)c3ccc(F)cc3)c(N)c2S(=O)(=O)c2ccc(C)cc2)cc1,inactive
3,CCc1ccccc1N(C)C(=O)c1sc2nc3n(c(=O)c2c1C)CCCCC3,inactive
4,COc1ccc(CNC(=O)c2cnn3c(C)c(Cc4c(F)cccc4Cl)c(C)nc23)cc1,inactive
5,COc1ccc(C(=O)c2cn(Cc3ccccc3F)c3ccc(F)cc3c2=O)cc1,inactive
6,CCCCCCSc1nc(N)c2c3c(sc2n1)CCCC3C (stereo unspecified),inactive
7,Cc1nc2c(C(=O)NCCc3ccc(Cl)cc3)cnn2c(C)c1Cc1ccc(F)cc1,inactive
8,Cc1cccc(N2C(=O)N(CC(=O)C(C)(C)C)c3ccccc3S2(=O)=O)c1C,inactive
9,COc1ccccc1OCCn1c(C(C)Oc2ccccc2)nc2ccccc21 (stereo unspecified),inactive
10,CCOc1ccccc1NC(=O)CN1C(=O)CC(c2ccc(OC)c(OC)c2)Sc2ccccc21 (stereo unspecified),inactive
11,CCC(C(=O)N1CCN(c2cc(C)ccc2C)CC1)n1nc(C)n2c(cc3occc32)c1=O (stereo unspecified),inactive
12,COc1ccc(-n2c(Cc3ccccc3)nnc2SCc2nc(-c3ccccc3C)no2)cc1,inactive
13,COc1ccc(N2C(=O)CSC23C(=O)N(Cc2cccc(C(F)(F)F)c2)c2ccccc23)cc1 (stereo unspecified),inactive
14,Cc1nc2cc(-c3ccccc3)nn2c(C)c1CCC(=O)N1CCN(c2ccc(F)cc2)CC1,inactive
15,COc1ccc(C)cc1N(C)C(=O)c1sc2nc3n(c(=O)c2c1C)CCCCC3,inactive
16,Cc1oc(-c2ccccc2Cl)nc1CS(=O)CC(=O)N1CCN(c2cccc(C(F)(F)F)c2)CC1 (stereo unspecified),inactive
17,Cc1ccc2onc(CC(=O)N3CCN(c4cc(Cl)ccc4C)CC3)c2c1,inactive
18,CCn1cc(C(=O)NCCc2ccc(OC)c(OC)c2)c(=O)c2cc(S(=O)(=O)N(C)C3CCCCC3)ccc21,inactive
19,CC(C)c1ccc(NC(=O)c2ccc3c(O)c(S(=O)(=O)c4ccccc4)c(=O)[nH]c3c2)cc1,inactive
20,CCn1cc(S(=O)(=O)c2ccc(C)cc2C)c(=O)c2cc(F)c(N3CCCC3)cc21,inactive
21,Cc1cccc(CNC(=O)c2oc3c(c2C)-c2nn(Cc4ccccc4Cl)cc2CC3)c1,inactive
22,COc1ccc(N2CCN(C(=O)c3cc4c(-c5ccccc5F)nn(C)c4s3)CC2)cc1,inactive
23,CCc1cccc(-n2c(C)nc3c(cnn3-c3ccc(Cl)cc3)c2=O)c1,inactive

row,SMILES,outcome
1,CCOc1ccc(-c2nc(CSCC(=O)N3CCN(c4cccc(C(F)(F)F)c4)CC3)c(C)o2)cc1,inactive
2,Cc1ccc(-n2ncc(C(=O)NCCc3ccccc3)c2C2CCN(C(=O)OC(C)(C)C)CC2)c(C)c1,inactive
3,CCn1cc(C(=O)NCCc2ccc(OC)c(OC)c2)c(=O)c2cc(S(=O)(=O)N3CCC(C)CC3)ccc21,inactive
4,COc1cc2nc(NC(=O)c3ccc(S(=O)(=O)N4CCc5ccccc54)cc3)sc2cc1OC,inactive
5,Cc1ccc2oc(C(=O)NCC(c3ccc(Cl)cc3)N3CCOCC3)c(C)c2c1 (stereo unspecified),inactive
6,N=c1n(CCN2CCCCC2)c2ccccc2n1CC(O)COc1ccc(Cl)cc1Cl (stereo unspecified),inactive
7,CCCCN(CC)CCNC(=O)c1cc2c(=O)oc3ccc(C)cc3c2s1,inactive
8,O=C(Nc1ccc(F)cc1F)c1ccc2c(O)c(S(=O)(=O)c3ccc(Cl)cc3)c(=O)[nH]c2c1,inactive
9,CCC(C(=O)Nc1cc(Cl)ccc1OC)n1nc(-c2ccccc2)ccc1=O (stereo unspecified),inactive
10,CCCNC(=O)c1cnn2c(C)c(Cc3c(C)cc(C)cc3C)c(C)nc12,inactive
11,CCc1ccc(NC(=O)CSc2nccn2-c2cccc(C)c2C)cc1,inactive
12,Cc1c(Cl)cccc1-n1ncc(C(=O)NCc2cccs2)c1C1CCN(C(=O)OC(C)(C)C)CC1,inactive
13,Cc1nc2ccccc2n1CCc1nc2c3ccccc3nc(SCC(=O)Nc3ccc(C(C)C)cc3)n2n1,inactive
14,COc1ccc(NC(=O)c2c(NC(=O)c3ccc(Br)cc3)sc3c2CCCC3)cc1,inactive
15,Cc1ccccc1Cc1c(C)nc2nc(SCC(=O)NCCc3ccc(Cl)cc3)nn2c1C,inactive
16,COCCCNC(=O)c1oc2c(c1C)-c1nn(Cc3cccc(Cl)c3)cc1CC2,inactive
17,Cc1cccc(-n2c3nc(=O)[nH]c(=O)c-3cc3ccc(Cl)cc32)c1C,inactive
18,Cc1cc(N)c(-n2cc3c(c2-c2ccc(Br)cc2)c(=O)n(C)c(=O)n3C)cc1C,inactive
19,Cc1cccc(Cn2nnc3c(=O)[nH]c(C4CCCN(C(=O)c5ccc(C(C)(C)C)cc5)C4)nc32)c1 (stereo unspecified),inactive
20,COc1ccc(CCN2CCC(CNC(=O)c3cnn(-c4cccc(Cl)c4)c3C3CCN(C(=O)OC(C)(C)C)CC3)CC2)cc1,inactive
21,COc1cc(NC(=O)CCc2c(C)nc3c4c(C)cc(C)nc4nn3c2C)cc(OC)c1,inactive
22,CCOC(=O)c1ccc(-c2ccc(/C=C(\C#N)c3nc4ccc(C)cc4[nH]3)o2)cc1,inactive
23,Cc1ccc(C)c(N2CCN(CCCNC(=O)c3cnn(-c4cccc(Cl)c4)c3C3CCN(C(=O)OC(C)(C)C)CC3)CC2)c1,inactive

row,SMILES,outcome
1,Cc1cccc(OC(C)C(=O)N2CCC(c3nc4ccccc4o3)CC2)c1C (stereo unspecified),inactive
2,COc1ccc(-c2csc3nc(-c4ccc(C)cc4)oc(=O)c23)cc1OC,inactive
3,COc1ccc(OCCCn2c(=O)oc3ccc(C)cc32)cc1,inactive
4,Cc1ccc(Cl)cc1N(C)C(=O)c1cc2ccc3cccnc3c2[nH]1,inactive
5,COc1ccc(OC)c(NC(=O)Cn2c(=O)cc(C)c3c(C)nn(-c4cccc(Cl)c4C)c32)c1,inactive
6,COc1ccccc1NC(=O)c1cc2cc3ccc(OC)c(Cl)c3nc2s1,inactive
7,Cc1ccc(C)c(CSc2cn(CCNC(=O)c3cccs3)c3ccccc23)c1,inactive
8,CCOc1ccc(NC(=O)CSc2nccn2-c2cccc(C)c2C)cc1,inactive
9,CCOc1ccc(S(=O)(=O)c2c(C(=O)c3ccc(C)c(C)c3)cnc3ccccc23)cc1,inactive
10,CCC1CCCCN1C(=O)CSc1nc(-c2ccc(OC)cc2)cc(C(F)(F)F)n1 (stereo unspecified),inactive
11,CCn1cc(C(=O)NCc2ccccc2OC)c(=O)c2cc(S(=O)(=O)N3CCCCC3)ccc21,inactive
12,Cc1ccccc1OCC(=O)Nc1cccc(C(=O)OCc2cc(=O)n3c(C)csc3n2)c1,inactive
13,COc1ccc(CC(=O)N(Cc2nc(-c3ccc(C)cc3)no2)C(C)C)cc1,inactive
14,Cc1ccccc1-c1nc(CS(=O)CC(=O)N2CCN(c3cc(Cl)ccc3C)CC2)c(C)o1 (stereo unspecified),inactive
15,CS(=O)(=O)N(Cc1ccccc1)c1ccc(C(=O)Nc2ccc(Cl)cc2)cc1,inactive
16,CCOC(=O)c1cc(-c2ccc(C)cc2)n(CCC(=O)Nc2ccc(OC)c(OC)c2)c1C,inactive
17,Cc1nc2c(-c3ccccc3)c(C)nn2c(C)c1CCC(=O)N1CCN(c2ccc(F)cc2)CC1,inactive
18,C=Cc1ccc(CSc2nc(-c3ccc(C)cc3)nc3c2Cc2c(CO)cnc(C)c2O3)cc1,inactive
19,CCc1ccc(CN(Cc2ccco2)C(=O)c2ccc(OC)cc2)cc1,inactive
20,COc1ccc(CC(=O)NCC(c2cccs2)S(=O)(=O)c2ccc(Cl)cc2)cc1 (stereo unspecified),inactive
21,Cc1cc(N(C)Cc2ccccc2)n2nc(-c3ccc(C(C)(C)C)cc3)nc2n1,inactive
22,Cc1cc(C)cc(Nc2nc3cc(Cl)c(Cl)cc3nc2-n2nc(C)cc2C)c1,inactive
23,N#CC1=C2SCN(C3CCCCC3)CN2C(=O)CC1c1c(F)cccc1Cl (stereo unspecified),inactive

row,SMILES,outcome
1,Cc1c(C(=O)N(C)Cc2ccccc2)sc2nc(-c3ccc(F)cc3)cn12,inactive
2,CCOC(=O)c1cccc(NC(=O)c2oc3c(c2C)-c2nn(CC)cc2CC3)c1,inactive
3,COc1ccc(OCC(=O)NCC(c2ccc(Cl)cc2)N2CCCCC2)cc1 (stereo unspecified),inactive
4,CC1CCCCN1C(=O)c1ccc2c(c1)N(Cc1ccc(Cl)cc1)C(=O)c1ccccc1S2=O (stereo unspecified),inactive
5,Cc1ccc(Cl)cc1N1CCN(C(=O)Cn2cnc3nc4c(cc3c2=O)CCCC4)CC1,inactive
6,CC(C)(C)C1CCc2c(sc(NC(=O)c3ccccc3F)c2C(=O)NCc2ccco2)C1 (stereo unspecified),inactive
7,COc1ccc(C(=O)N2CCc3cc(OC)c(OC)cc3C2COc2ccccc2OC)cc1 (stereo unspecified),inactive
8,COc1ccc(CCN2CCC(CNC(=O)c3cnn(-c4ccc(C)cc4)c3C3CCN(C(=O)OC(C)(C)C)CC3)CC2)cc1,inactive
9,Cc1ccc(CNC(=O)C2CCCN(c3nc4ccccc4n4cccc34)C2)cc1 (stereo unspecified),inactive
10,COC(=O)c1ccc(CSc2nnc3ccc4ccccc4n23)cc1,inactive
11,Cc1cccc(N2CCN(C(=O)c3cccn3-c3nnc(N4CCCCC4)s3)CC2)c1C,inactive
12,Cc1ccc(-c2cn(-c3cccc(Cl)c3)c(S(=O)(=O)CC(=O)Nc3cccc(C)c3)n2)cc1,inactive
13,Cc1ccc2c(c1)C(c1ccc(F)cc1)N(C(=O)COc1ccc(Cl)cc1Cl)CC(=O)N2 (stereo unspecified),inactive
14,CCC(C(=O)N1CCN(c2ccccc2)CC1)n1nc(C)n2c(cc3sccc32)c1=O (stereo unspecified),inactive
15,CCOc1ccccc1CNC(=O)c1cnc2sc(N3CCCCCC3)nn2c1=O,inactive
16,COc1ccc(N2CCN(C(=O)c3nn(C)c4c3CSc3ccccc3-4)CC2)cc1,inactive
17,Cc1cccn2c(=O)c3cc(C(=O)N(Cc4ccccc4)C(C)C)sc3nc12,inactive
18,CCCCN(CC)CCNC(=O)C1CCN(c2nnc(C)c3c(C)n(-c4ccc(C)cc4)nc23)CC1,inactive
19,CCOC(=O)c1c(C)oc2nc(C)nc(N(CC(C)C)CC(C)C)c12,inactive
20,CCCN(CCC)CCNC(=O)c1cc2c(-c3ccc(Cl)cc3)nn(C)c2s1,inactive
21,CCCCN(CCCC)CC(O)Cn1cc(/C=C/C(=O)c2ccccc2)c2ccccc21 (stereo unspecified),inactive
22,COc1cccc(N2CCN(C(=O)c3cnn(-c4ccc(C)cc4C)c3C3CCN(C(=O)OC(C)(C)C)CC3)CC2)c1,inactive
